Compound activity as filed in PubChem BioAssay.
The list is not random: actives were taken first. Their share in the collection is about 4.2%.
ClpP mod – qHTS Assay for Activators of ClpP | ATP-dependent Clp protease proteolytic subunit (Bacillus subtilis (strain 168)), P80244 | purified B. subtilis ClpP, FRET peptide cleavage, 20 min | Potency, µM (highest dose often 57.5 µM), for the others: top-dose activity change, negative = active | actives 1.9% (n = 340,000) | AID 651965, 2013; active = well fitted falling curve with a large enough effect; inconclusive = small, poorly fitted or top-dose-only effect; inactive = no such curve, though single readings can be large or run the other way; note: potency is the fitted concentration of half-maximal effect; the source files actives as falling curves though it sought activators and does not explain the sign; nearly all actives have a fitted effect of over 65% in size
Target sequence (P80244 whole entry, looked up): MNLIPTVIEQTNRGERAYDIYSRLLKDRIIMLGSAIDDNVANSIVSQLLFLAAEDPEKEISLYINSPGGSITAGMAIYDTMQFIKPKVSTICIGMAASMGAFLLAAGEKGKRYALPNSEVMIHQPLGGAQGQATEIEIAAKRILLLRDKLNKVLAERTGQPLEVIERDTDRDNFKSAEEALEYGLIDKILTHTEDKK
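ClpP 10 microg/mL final, pH 8 Tris/KCl buffer with BSA, glycerol, Tween-20; compound pinned in; FRET-FV substrate; RT 20 min; Ex320/Em430; ΔFRET vs ADEP 5.8 microM, DMSO, no enzyme.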
TCR activator – Activators of T cell receptors: qHTS campaign | 330,000 tested, under 10 active | Potency, µM (highest dose often 9.22 µM), inactives show at the highest dose activation of IL-2 secretion, usual class: activators | primary human leukocytes, anti-CD3, IL-2 HTRF, 48 h | AID 504894, 2011; note: % of control where 0% means no effect
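Readout: HTRF IL-2, Eu-cryptate/d2 antibody pair, 320nm excitation, 665nm emission. Stimulus: a-CD3 beads, no co-stimulation. Cells: primary human leukocytes. Exposure: 48 hr with compound.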
Sfp PPTase inh – qHTS Assay for Inhibitors of Bacillus subtilis Sfp phosphopantetheinyl transferase (PPTase). 4'-phosphopantetheinyl transferase ffp (Bacillus subtilis), Q9F4F7. Biochemical Sfp PPTase activity, qHTS. Potency, µM, inactives show largest response in the series, negative = inhibition, actives largely listed as inhibitors. actives 3.5% (n = 310,000). AID 1490, 2009;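 note: the enzyme is Sfp with the accession as filed and its product quenches rhodamine fluorescence; potency is the fitted concentration of half-maximal effect; 0% = enzyme reaction without inhibitor and -100% = no enzyme wells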
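Compounds were incubated with enzyme (final 15 nM) for 15 min at room temperature before substrate addition started the reaction. Fluorescence at 525 nm excitation, 598 nm emission was recorded immediately and after 30 minutes.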
uPA generation – qHTS for Inhibitors of Cell Surface uPA Generation; actives 0.31% (n = 330,000); cell surface uPA generation assay, qHTS; Potency, µM (highest dose often 38.3 µM), for the others: at the top dose activity change, negative = inhibition, hits mostly inhibitors; active = well fitted inhibition curve with a large enough effect; inconclusive = small, poorly fitted or top-dose-only effect; inactive = no such curve, though single readings can be large or run the other way; tested in mouse RAW 264.7 cells; note: potency is the fitted concentration of half-maximal effect; % is set by controls: 0 for no effect and ±100 for the full control effect; nearly all actives have a fitted effect of over 55% in size
Starred values were filed as active, the others as inactive; [ ] = another dose, or the depositor's remark. Unless noted, calls come from the whole dose curve; as a rule, active = well fitted curve in the direction sought with a large enough effect; inconclusive = small, poorly fitted or top-dose-only effect, or another doubt; inactive = no such curve, though single readings can be large; an effect the other way counts as inactive or inconclusive.

How did CCCC(c1nnnn1CCc1ccccc1)N1CCN(C2CCCC2)CC1 (centres undefined) do in these assays?
ClpP mod: 0.79µM*; TCR activator: -2%; Sfp PPTase inh: 16%; uPA generation: -2%

What do the screens show for `CC(=O)/C=C\c1cn(-c2ncc(C(F)(F)F)cc2Cl)c2ccccc12`?
ClpP mod: 1%; TCR activator: 9%; Sfp PPTase inh: -2%; uPA generation: -14%

Results for CCC(=O)Nc1cccc(NC(=S)NC(=O)c2ccccc2C)c1 ?
ClpP mod: 1%; TCR activator: 0%; Sfp PPTase inh: 6%; uPA generation: -9%

Results for CCC(=O)/C=C1/Sc2ccc(OC)cc2N1CC ?
ClpP mod: -3%; TCR activator: 2%; Sfp PPTase inh: -11%; uPA generation: -11%

What do the screens show for `CC(=O)N1CCN(c2ccc(NCc3cccc4ccccc34)cc2)CC1`?
TCR activator: 4%; Sfp PPTase inh: -22%; uPA generation: -2%

How did Cc1sc(-n2c(C)cc(/C=N/n3cnnc3)c2C)c(C#N)c1C do in these assays?
ClpP mod: 0%; Sfp PPTase inh: 20µM*; uPA generation: 4%

Results for O=C(NCc1ccco1)[C@@H]1CSC2c3ccccc3C(=O)N21 (some centres undefined) ?
ClpP mod: 2%; TCR activator: 1%; Sfp PPTase inh: 35µM*; uPA generation: -4%

Results for CC1CN2C(c3ccc([N+](=O)[O-])cc3)=CSC2=N1 (centres undefined) ?
ClpP mod: 0%; TCR activator: 6%; Sfp PPTase inh: 50µM*; uPA generation: -3%

Results for O=C(NCc1ccco1)c1nn2c(C(F)(F)F)cc(-c3cccs3)nc2c1Br ?
ClpP mod: -2%; TCR activator: 6%; Sfp PPTase inh: 20µM*; uPA generation: -5%

How did CC(C)(C)c1ccc(C(=O)NCCc2csc3nc(-c4ccccc4F)nn23)cc1 do in these assays?
ClpP mod: 0%

How did COc1ccc(CNc2ccc(Br)cc2)cc1 do in these assays?
ClpP mod: -3%; TCR activator: -9%; Sfp PPTase inh: 56µM*; uPA generation: -6%

How did Cc1cccc(OCC(=O)N/N=C\c2cc3c(cc2[N+](=O)[O-])OCO3)c1C do in these assays?
ClpP mod: 0%; TCR activator: 4%; Sfp PPTase inh: 25µM*; uPA generation: 0%

Results for Nc1nc(N)c2snnc2n1 ?
ClpP mod: -2%

Results for Cc1ccc(C)n1-c1cccc(C(=O)O)c1 ?
Sfp PPTase inh: -26%

How did CCc1nc(-c2cc3ccc(C)cc3[nH]c2=O)no1 do in these assays?
ClpP mod: 14µM*; TCR activator: 10%; Sfp PPTase inh: 13%; uPA generation: -3%

What do the screens show for `Cc1oc(C(C)(C)C)cc1C(=O)NC(Cc1ccccc1)C(=O)O` (centres undefined)?
ClpP mod: 0%; TCR activator: -2%; Sfp PPTase inh: 20%; uPA generation: -11%

How did Cc1nc2c(C(=O)NCCC(C)C)c[nH]n2c(=O)c1Cl do in these assays?
ClpP mod: 32µM*; TCR activator: -14%; Sfp PPTase inh: 11%; uPA generation: 1%

Results for CNc1ccccc1C(=O)OC(C)C(=O)Nc1ccc(Cl)cn1 (centres undefined) ?
ClpP mod: 25µM*; TCR activator: -21%; Sfp PPTase inh: -18%; uPA generation: -13%

Results for Cc1nn2c(N)c(C#N)cnc2c1-c1ccccc1 ?
ClpP mod: -16%; TCR activator: 3%[46.1 µM]; Sfp PPTase inh: 16%; uPA generation: -10%

How did COc1cccc(NC(=O)CN(C)C(=O)CSc2ccc3c(c2)OCCO3)c1 do in these assays?
ClpP mod: -2%; TCR activator: 1%; uPA generation: -2%

Results for O=C(NCc1ccccc1Cl)C(=O)NCC1OCCCN1S(=O)(=O)c1cccs1 (centres undefined) ?
ClpP mod: 30%; TCR activator: -2%; Sfp PPTase inh: 6%; uPA generation: -3%

Results for CC1(C)C(N(O)C(=O)Nc2ccc(Cl)cc2)N(c2ccc(Cl)cc2)C(=O)N1CC(=O)NN (centres undefined) ?
ClpP mod: 1%; TCR activator: -4%; Sfp PPTase inh: 100µM*; uPA generation: -1%
